{"source": "PubChem BioAssay AID504848", "about": "(National Center for Advancing Translational Sciences (NCATS), 2011)", "note": "Among all 2,300 compounds or so, about 1,400 (61%) were called active. About 29% were inconclusive and are not listed. The set was probably picked from earlier hits. The list shows a part of the results. Values without a mark were called inactive. The call rests on the fitted dose curve; in most records, active means well fitted inhibition curve with a large enough effect; inconclusive means small, poorly fitted or top-dose-only effect, or effect the other way; inactive means no such curve, though single readings can be large or run the other way. On the % scale 0 is the no-effect control and ±100 the full control effect; potency means the concentration at half of the fitted maximal effect."}
{"assay": "Confirmation screen for delayed death inhibitors of the malarial parasite plastid, 96 hour incubation; further: nearly all actives have a fitted effect of over 60% in size", "conditions": "P. falciparum luciferase growth in erythrocytes; series mostly up to 28.7 µM; activity change, negative = inhibition: at the top concentration", "in_short": "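Two-generation (96 h, 37 C) exposure of P. falciparum carrying an integrated firefly luciferase reporter in erythrocytes, 0.1% parasitemia and 2% hematocrit final, Albumax-supplemented RPMI. Luminescence decrease measures growth inhibition.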", "units": {"activity change, negative = inhibition": "%"}}
{"smiles": "Cc1ccc(C(=O)OCc2nnc(-c3ccc(Br)cc3)o2)cc1", "activity change, negative = inhibition": -5.53}
{"smiles": "CC(C)C[C@H](NC(=O)c1[nH]cnc1C(=O)N[C@@H](Cc1ccccc1)C(=O)OC(C)(C)C)C(=O)OC(C)(C)C", "Potency": "6.31 µM (active)"}
{"smiles": "COc1ccc(-c2nnc3ccc(SCC(=O)Nc4nc5ccc(C)cc5s4)nn23)cc1OC", "Potency": "0.158 µM (active)"}
{"smiles": "CCCCN(C)C(=O)C1CCC(CNS(=O)(=O)c2ccc3c(c2)CC(C)N3C(=O)C2CC2)CC1", "note": "(stereo unspecified)", "Potency": "5.62 µM (active)"}
{"smiles": "CC(=O)c1c(C)cc(C)c(CSc2nc(C)cc(=O)[nH]2)c1C", "activity change, negative = inhibition": -38.6}
{"smiles": "CCCCNC(=O)c1ccc(CS(=O)(=O)c2cccc(C(F)(F)F)c2)o1", "activity change, negative = inhibition": -32.4}
{"smiles": "COCCNC(=O)c1cccc(OC2CCN(Cc3cccc(SC)c3)CC2)c1", "Potency": "12.6 µM (active)"}
{"smiles": "COC(=O)C1=CN(Cc2ccc(F)cc2)C=C(C(=O)OC)C1c1ccc(O)c(OC)c1", "Potency": "10 µM (active)"}
{"smiles": "CCC(=O)c1ccc(OCC(O)CNC(C)c2ccccc2)cc1", "note": "(stereo unspecified)", "Potency": "11.2 µM (active)"}
{"smiles": "O=c1c(Cl)cc(Cl)nn1-c1ccccc1", "Potency": "12.6 µM (active)"}
{"smiles": "COc1ccccc1C(=O)Nc1ccc2nc3n(c(=O)c2c1)CCCC3", "Potency": "3.55 µM (active)"}
{"smiles": "Cc1ccc(-c2cc(NC(=O)CCl)n(-c3ccccc3)n2)cc1", "Potency": "3.98 µM (active)"}
{"smiles": "CC(=O)NC1=C(Nc2ccc(N(C)C)cc2)C(=O)c2ccccc2C1=O", "Potency": "6.31 µM (active)"}
{"smiles": "CCN(CC)CCNC(=O)c1ccc(NC(=O)c2ccccc2-c2ccc(C(F)(F)F)cc2)cc1", "Potency": "11.2 µM (active)"}
{"smiles": "CN(C)c1cc[n+](CC(=O)Nc2ccc(OC(F)F)cc2)cc1", "Potency": "1.58 µM (active)"}
{"smiles": "Cc1cnc(CNC(=O)c2ccc3oc(Cc4ccccc4)nc3c2)[nH]1", "Potency": "14.1 µM (active)"}
{"smiles": "Cc1cc(C)cc(NC(=O)C2C3C=CC4(O3)C2C(=O)N(CCCN2CCCC2)C4C(=O)NC2CCCC(C)C2C)c1", "note": "(stereo unspecified)", "Potency": "12.6 µM (active)"}
{"smiles": "Cc1ccc(C)c(N2CCN(S(=O)(=O)c3ccc4c(c3)NC(=O)CS4)CC2)c1", "Potency": "8.91 µM (active)"}
{"smiles": "CC(C)(C)c1nc(SCC(=O)Nc2ccc(N3CCOCC3)cc2)c2ccccc2n1", "Potency": "8.91 µM (active)"}
{"smiles": "O=C(Nc1ccc(N2CCOCC2)c(Cl)c1)c1cc2ccccc2o1", "Potency": "2.82 µM (active)"}
{"smiles": "COc1ccc(CNn2c(-c3ccccc3F)nc3ccccc3c2=O)cc1OC", "Potency": "5.01 µM (active)"}
{"smiles": "COc1ccc(Nc2cc(Cl)ccc2C(=O)O)cn1", "activity change, negative = inhibition": -63.4}
{"smiles": "CCc1ccc(/C=N/n2c(C)cc(C)c(C#N)c2=O)cc1", "Potency": "6.31 µM (active)"}
{"smiles": "COc1ccc(CCNS(=O)(=O)c2ccc(Br)s2)cc1", "activity change, negative = inhibition": -25.4}
{"smiles": "O=C(O)c1ccc(C=C(c2nc3ccccc3s2)c2nc3ccccc3s2)cc1", "Potency": "15.8 µM (active)"}
{"smiles": "Cc1coc2cc3oc(=O)c(CCC(=O)NCCCn4ccnc4)c(C)c3cc12", "Potency": "12.6 µM (active)"}
{"smiles": "CSc1ccccc1OCc1cc(C(=O)N(C)CCc2c(C)n[nH]c2C)no1", "Potency": "10 µM (active)"}
{"smiles": "CC(=O)N1CCSc2ccc(S(=O)(=O)Nc3ccc(C)cc3)cc21", "Potency": "12.6 µM (active)"}
{"smiles": "CC(C)(C)C(=O)NNC(=O)c1cc(C(C)(C)C)nn1Cc1ccccc1", "Potency": "14.1 µM (active)"}
{"smiles": "OCC1(CCOc2ccccc2)CCN(Cc2nc3ccc(F)cc3[nH]2)CC1", "Potency": "12.6 µM (active)"}
{"smiles": "CC(C)c1ccc(/C=C2\\SC(=S)N(CCC(=O)N3CCCCC3CCO)C2=O)cc1", "note": "(stereo unspecified)", "Potency": "1.26 µM (active)"}
{"smiles": "COc1ccc(Cn2c(-c3ccccc3)nc3c(c(=O)c4ccccc4n3C)c2=O)cc1", "Potency": "10 µM (active)"}
{"smiles": "O=[N+]([O-])c1cccc(-c2c[n+]3c(n2-c2ccccc2)SCC3)c1", "Potency": "1.78 µM (active)"}
{"smiles": "CCC1CCCCN1CCCNC(=O)Cn1c(=O)c2cccn2c2cccnc21", "note": "(stereo unspecified)", "activity change, negative = inhibition": -16.3}
{"smiles": "Cc1ccc(S(=O)(=O)N2CCC(C(=O)Nc3ccc(S(=O)(=O)N4CCCC4)cc3)CC2)cc1C", "Potency": "7.08 µM (active)"}
{"smiles": "COc1ccc2c(c1OC)C(=O)OC2Nc1nc(-c2ccccc2)cs1", "note": "(stereo unspecified)", "activity change, negative = inhibition": -104}
{"smiles": "Cc1ccccc1NC(=O)Cc1nnc(SCC(=O)NC2CCCCC2)n1C", "activity change, negative = inhibition": -11.3}
{"smiles": "CCCCCn1c(=O)c2ccccc2n2c(CCl)nnc12", "Potency": "6.31 µM (active)"}
{"smiles": "CCc1ccc(/C=C/c2c[nH]c3ccccc23)[n+](CC)c1", "Potency": "0.0501 µM (active)"}
{"smiles": "CC(C)N(C(C)C)S(=O)(=O)c1ccc(N2CCc3ccccc3C2)nc1", "Potency": "12.6 µM (active)"}
{"smiles": "CCCCCCC1C(C#N)=C(N)OC2=C1C(=O)CCC2", "note": "(stereo unspecified)", "activity change, negative = inhibition": 13.7}
{"smiles": "COc1cc(C(=O)/C=C/c2cccnc2)ccc1O", "Potency": "5.01 µM (active)"}
{"smiles": "O=C(COc1ccccc1)N1CCN(S(=O)(=O)c2ccc(Br)cc2)CC1", "Potency": "10 µM (active)"}
{"smiles": "CCCCN(CCCC)CC(O)c1cc(Cl)cc2c1-c1ccc(Cl)cc1/C2=C/c1ccc(Cl)cc1", "note": "(stereo unspecified)", "Potency": "0.0562 µM (active)"}
{"smiles": "O=C(CCl)Nc1cccc2ncccc12", "Potency": "3.55 µM (active)"}
{"smiles": "CC(Oc1ccc(F)cc1)C(=O)Nc1ccc2ccccc2c1", "note": "(stereo unspecified)", "activity change, negative = inhibition": 1.14}
